Inhibition data for 26 compounds are collected here from ChEMBL document CHEMBL4513141, “CO-ADD screening of NIH (USA) - Clinical Collection” (2021).

The test system of assay [1] is Staphylococcus aureus. Conditions: Concentration 20 uM; ASSAY_TEST Inhibition of Bacterial Growth; detection method Absorption (OD600); MEDIA CAMHB; plate type 384well; NBS; CORNING #3640; time 18 hr.
For assay [2], the system named is Escherichia coli. Conditions: Concentration 20 uM; ASSAY_TEST Inhibition of Bacterial Growth; detection method Absorption (OD600); MEDIA CAMHB; plate type 384well; NBS; CORNING #3640; time 18 hr.

Entries with a potency or affinity are not part of this list.

Regarding `O.OC[C@H]1O[C@@H](n2cnc3c(NC4CCCC4)nc(Cl)nc32)[C@@H](O)C1O` (some centres not stated), the values for the Inhibition in assay [1] and in assay [2] were 16.71% and -5.97%, respectively.

Consider `COc1ccc2[nH]c([S+]([O-])Cc3ncc(C)c(OC)c3C)nc2c1` (configuration not stated) [OMEPRAZOLE], for which the Inhibition in assay [1] was 3.38%; in assay [2], -0.65%.

On to `CC(Cc1ccccc1)(NC(=O)CN)c1ccccc1.Cl` (configuration not stated) [REMACEMIDE HYDROCHLORIDE], for which the values for the Inhibition in assay [1] and in assay [2] were 12.25% and -0.35%, respectively.

For the compound `CN1C(C(=O)Nc2ccccn2)=C(O)c2ccccc2S1(=O)=O.O`, the figures for the Inhibition in assay [1] and in assay [2] were 15.17% and -5.74%, respectively.

`CCC(=O)O[C@]1(C(=O)SCF)[C@H](C)C[C@H]2[C@@H]3C[C@H](F)C4=CC(=O)C=C[C@]4(C)[C@@]3(F)[C@@H](O)C[C@@]21C` [FLUTICASONE PROPIONATE]: the values for the Inhibition in assay [1] and in assay [2] were -21.58% and 6.95%, respectively.

`Cl.O=C(O)/C=C/c1ccc(Cn2ccnc2)cc1`: the Inhibition is reported as -2.16% in assay [1] and 6.89% in assay [2].

Consider `C=C1/C(=C\C=C2/CCC[C@]3(C)[C@@H]([C@H](C)/C=C/[C@@H](O)C4CC4)CC[C@@H]23)C[C@@H](O)C[C@@H]1O` [CALCIPOTRIENE], for which the values for the Inhibition in assay [1] and in assay [2] were 9.78% and 4.8%, respectively.

For the compound `Cc1nc2ccccn2c(=O)c1CCN1CCC(C(=O)c2ccc(F)cc2)CC1` [PIRENPERONE], the Inhibition in assay [1] is on record as 1.36%; in assay [2] it was 7.4%.

Consider `CN(C)CCC[C@@]1(c2ccc(F)cc2)OCc2cc(C#N)ccc21.O=C(O)C(=O)O` [ESCITALOPRAM OXALATE], for which the Inhibition worked out at 8.47% in assay [1] and 3.57% in assay [2].

Regarding `COc1ccccc1OCC(O)CN1CCN(CC(=O)Nc2c(C)cccc2C)CC1.Cl.Cl` (configuration not stated) [RANOLAZINE HYDROCHLORIDE], the Inhibition in assay [1] is reported as 15.16%; in assay [2], -4.15%.

As to `NC(CO)(CO)CO.O=C(c1ccccc1)c1ccc2n1CCC2C(=O)O` (configuration not stated) [KETOROLAC TROMETHAMINE], the figures for the Inhibition in assay [1] and in assay [2] were 4.45% and -3.99%, respectively.

As for `Cl.Cn1c(NCCN(CCO)CCCc2ccc([N+](=O)[O-])cc2)cc(=O)n(C)c1=O`, the Inhibition in assay [1] was -11.53%; in assay [2], 3.31%.

As for `Cl.O.O=C1N(c2ccccc2)c2ccccc2C1(Cc1ccncc1)Cc1ccncc1`, the results for the Inhibition in assay [1] and in assay [2] were 4.07% and 3.98%, respectively.

On to `CCN(CC)CCOc1ccc(C(=C(Cl)c2ccccc2)c2ccccc2)cc1.O=C(O)CC(O)(CC(=O)O)C(=O)O` [CLOMIPHENE CITRATE], for which the Inhibition in assay [1] came out at 43.2%; in assay [2] it was 2.4%.

Regarding `CCCCCCCCCCC[C@@H](C[C@@H]1OC(=O)[C@H]1CCCCCC)OC(=O)[C@H](CC(C)C)NC=O` [ORLISTAT], the Inhibition is listed as 11.59% in assay [1] and -4.78% in assay [2].

With `COc1ccc(Cl)cc1C(=O)NCCc1ccc(S(=O)(=O)NC(=O)NC2CCCCC2)cc1` [GLYBURIDE], the Inhibition is -3.01% in assay [1] and -12.57% in assay [2].

Turning to `CC(C)[C@H]1CC[C@H](C(=O)N[C@H](Cc2ccccc2)C(=O)O)CC1` [NATEGLINIDE], the Inhibition in assay [1] is recorded as 10.43%; in assay [2] it was 6.41%.

`CC(=O)O.CC(C)C[C@H](NC(=O)[C@@H](COC(C)(C)C)NC(=O)[C@H](Cc1ccc(O)cc1)NC(=O)[C@H](CO)NC(=O)[C@H](Cc1c[nH]c2ccccc12)NC(=O)[C@H](Cc1c[nH]cn1)NC(=O)[C@H]1CCC(=O)N1)C(=O)N[C@H](CCCNC(=N)N)C(=O)N1CCC[C@@H]1C(=O)NNC(N)=O`: the Inhibition is listed as 9.86% in assay [1] and 5.78% in assay [2].

In the case of `O=C(C1CCCCC1)N1CC(=O)N2CCc3ccccc3C2C1` (configuration not stated) [PRAZIQUANTEL], the Inhibition in assay [1] stood at 20.65%; in assay [2], 3.85%.

For `CN(C)CCC(c1ccc(Cl)cc1)c1ccccn1.O=C(O)/C=C\C(=O)O` (configuration not stated) [CHLORPHENIRAMINE MALEATE], the Inhibition in assay [1] is given as -22.38%; in assay [2], 7.3%.

For `CCN1CCCC1CNC(=O)c1cc(S(=O)(=O)CC)c(N)cc1OC` (configuration not stated) [AMISULPRIDE], the Inhibition in assay [1] was 15.04%; in assay [2] it was -7.41%.

For the compound `C=C[C@H]1CN2CC[C@H]1C[C@@H]2[C@@H](O)c1ccnc2ccc(OC)cc12` [QUINIDINE], the Inhibition in assay [1] is reported as 10.07%; in assay [2] it was -1.55%.

Regarding `C[C@H](CS)C(=O)N1CCC[C@H]1C(=O)O` [CAPTOPRIL], the Inhibition in assay [1] is -7.06%; in assay [2] it was 4.92%.

On to `CNC(=C[N+](=O)[O-])NCCSCc1csc(CN(C)C)n1` [NIZATIDINE], for which the figures for the Inhibition in assay [1] and in assay [2] were 11.02% and 4.27%, respectively.

In the case of `Cl.Nc1c2c(nc3ccccc13)CCCC2` [TACRINE HYDROCHLORIDE], the Inhibition in assay [1] is 10.46%; in assay [2], 0.14%.

Regarding `CN(C)[C@@H]1C(=O)C(C(=O)NCN2CCCC2)=C(O)[C@@]2(O)C(O)=C3C(=O)c4c(O)cccc4[C@@](C)(O)C3CC12` (some centres not stated), the Inhibition in assay [1] amounted to 23.2%; in assay [2] it was 5.47%.
